Inconclusive results are not listed. Entries that show only a call come without a potency. Calls of active or inactive are those of the source. Calls come from the whole dose curve; as a rule, active = well fitted cell-killing curve with a large enough effect; inconclusive = small, poorly fitted or top-dose-only effect; inactive = flat fitted curve, though single readings scatter.
Test: Quantitative highthroughput screen to assess conditional lethalithy of P12 Ichikawa cells grown in Human Plasma-Like Medium with dialyzed fetal bovine serum (HPLM+ds) (AID 1963879); note: nearly all actives have a fitted effect of over 35% in size
Conditions: ATP luminescence, 48 h; Potency: viability; series mostly up to 45.8 µM
Description: Assay Provider: Jason Cantor Ph.D.
Department of Biochemistry
University of Wisconsin-Madison, Madison, WI, USA
Chemical screening studies have identified drug sensitivities across hundreds of cancer cell lines but most putative therapeutics fail to translate. Discovery and development of drug candidates in models that more accurately reflect nutrient levels in human blood is a major challenge. Here we performed high-throughput screens in conventional versus Human Plasma-Like Medium (HPLM) to identify compounds that were "missed" when screening using the artificial culture condition. Sets of conditional anticancer compounds spanned phases of clinical development and included non-oncology drugs were assessed. […] We also traced conditional phenotypes for several chemotherapeutics to availability of HPLM-specific metabolites and confirmed others for compounds whose reported targets are encoded by nonessential genes. Our findings establish generalizable strategies for exploiting conditional lethality in HPLM to reveal therapeutic candidates and mechanisms of action in cancer cells.
Described herein are the results of each viability screens against three cell lines: NOMO1 (an acute myeloid leukemia cell line); P12-Ichikawa (a T-cell acute lymphoblastic leukemia); and SEM (a B-cell ALL). Each assay was screened using 3 different cell culture media: homemade human plasma-Like medium with 10% dialyzed fetal bovine serum (HPLM+ds); RPMI1640 with 10% untreated FBS and 5mM glucose (RPMI+s); and RPMI1640 with 10% dialyzed fetal bovine serum and 5 mM glucose (RPMI+ds).
PROTOCOL TABLE (as described by Inglese J, Shamu CE and Guy RK. 2007)
SEQUENCE No. (e.g., 1, 2, 3, etc.); […] (e.g., Cells, Incubation, Reagent, etc.); VALUE and DESCRIPTION.
1; Cells; 5 uL; white, solid bottom 1536-well Greiner assay plate.
2; Compounds; 23 nL; Kalypsis pin tool (Wako USA) equipped with a 1536-well pin head to transfer to the assay plates.
3; Incubation; 48 hours; 37C incubation.
4; Reagent; 3 uL; CellTiter Glo (Promega).
5; Incubation; 5 min, room temperature
6; Detection; Luminescence, Viewlux PerkinElmer.
NOTES (numbers refer to Sequence numbers above)
1. Briefly, 5 ul of cell reagent was dispensed using a Multidrop Combi Dispenser. The NOMO1 and SEM cells were plated at 500 cells/well and the P12-Ichikawa line at 1000 cells/well.
2. After seeding the cells, 23 nL of MIPE 4.1 library compounds (in DMSO) were added to each plate using a Kalypsys 1536 Pintool dispenser. Bortezomib at final concentration of […] and DMSO were added to each plate as positive and negative controls respectively. For each screen, MIPE 4.1 compounds were added over an eleven-point concentration range […] in 3-fold dilutions.
3. Each plate was covered with a stainless steel gasketed lid to prevent evaporation and incubated for 48 hour at 37C, 95% relative humidity, and 5% CO2.
4-5. Three microliter CellTilter-GloTM luminescent substrate mix (Promega) reagent was added to the assay plate and incubated at room temperature for 5 min.
6. The luminescence signal was measured using a ViewLux (PerkinElmer) multiplate reader with a 2 second exposure time per plate. Data for each compound were normalized as percent viability such that measurements for DMSO and the empty well controls in each plate were defined as 100% and 0%, respectively.
Potency is the fitted concentration of half-maximal effect.

| SMILES | Potency |
| --- | --- |
| CN1CCN(CCOc2cc(OC3CCOCC3)c3c(Nc4c(Cl)ccc5c4OCO5)ncnc3c2)CC1 | 8.33 µM (active) |
| COc1nc(N)nc2c1ncn2[C@@H]1O[C@H](CO)[C@@H](O)[C@@H]1O | inactive |
| CCC(=O)N[C@H]1CC[C@H](C(=O)N(C)c2ccc(-c3nc4ccccc4o3)cc2)C1 | inactive |
| CCc1ccc(CCOc2ccc(CC3SC(=O)NC3=O)cc2)nc1 (stereo not given) | inactive |
| O=C(OCC#CCSc1nnc(-c2cccc3ccccc23)o1)c1cc2ccccc2s1 | inactive |
| Cc1c(O)cccc1C(=O)N[C@@H](CSc1ccccc1)[C@H](O)CN1C[C@H]2CCCC[C@@H]2C[C@@H]1C(=O)NC(C)(C)C | inactive |
| CC(C)c1nc(CN(C)C(=O)N[C@H](C(=O)N[C@@H](Cc2ccccc2)C[C@H](O)[C@H](Cc2ccccc2)NC(=O)OCc2cncs2)C(C)C)cs1 | inactive |
| COc1ccc2c(c1)c(CC(=O)O)c(C)n2C(=O)c1ccc(Cl)cc1 | inactive |
| CC(C)C(=O)Oc1ccc(CO)cc1[C@H](CCN(C(C)C)C(C)C)c1ccccc1 | inactive |
| CC[C@H](NC(C)C)[C@H](O)c1ccc(O)c2[nH]c(=O)ccc12 | inactive |
| Nc1ccn(C[C@@H](CO)OCP(=O)(O)O)c(=O)n1 | inactive |
| CCC[C@@H](NC(=O)[C@@H]1[C@H]2CCC[C@@H]2CN1C(=O)[C@@H](NC(=O)[C@@H](NC(=O)c1cnccn1)C1CCCCC1)C(C)(C)C)C(=O)C(=O)NC1CC1 | inactive |
| CNC(=O)CN1CCC(Oc2cc3c(Nc4cccc(Cl)c4F)ncnc3cc2OC)CC1 | 2.64 µM (active) |
| CCCn1c(=O)c2[nH]c(C34CC5CC3C[C@@H](C5)C4)nc2n(CCC)c1=O | inactive |
| CN1CCN(C2=Nc3cc(Cl)ccc3Nc3ccccc32)CC1 | inactive |
| Cc1nc2c(-c3cnc(N)nc3)nc(N3CCOCC3)nc2n1C(C)C | 0.0029 µM (active) |
| COc1cccc2c(NCc3ccccc3)nc(-n3c(N)nc4ccccc43)nc12 | 16.6 µM (active) |
| CC[C@@]1(O)C(=O)OCc2c1cc1n(c2=O)Cc2cc3c(CN(C)C)c(O)ccc3nc2-1 | 0.105 µM (active) |
| FC(F)(F)c1ccc(C=Cc2nc(COc3ccc(CCCCn4ccnn4)cc3)co2)cc1 | 0.935 µM (active) |
| NS(=O)(=O)c1cc2c(cc1Cl)NC(C(Cl)Cl)NS2(=O)=O (stereo not given) | inactive |

| SMILES | Potency |
| --- | --- |
| CC[N+](CC)(CC)CCOc1cccc(OCC[N+](CC)(CC)CC)c1OCC[N+](CC)(CC)CC | inactive |
| N[C@@H](Cc1cc(I)c(Oc2cc(I)c(O)c(I)c2)c(I)c1)C(=O)O | inactive |
| CN1C(C(=O)Nc2ccccn2)=C(O)c2ccccc2S1(=O)=O | 11.8 µM (active) |
| CC(C)n1cnc2c(NCCc3ccc(O)cc3)nc(-c3csc4ccccc34)nc21 | 3.72 µM (active) |
| Cc1cnn(C)c1C(=O)Nc1cc(Nc2ccc3c(C=Cc4ccccn4)n[nH]c3c2)ccc1F | 20.9 µM (active) |
| NCCCC(N)(C(=O)O)C(F)F (stereo not given) | inactive |
| CC(C)Nc1cc(C(F)(F)F)cc2nc(NC(=O)c3cccnc3)nn12 | 0.935 µM (active) |
| NCCc1cnc[nH]1 | inactive |
| COc1ccc(C2Sc3ccccc3N(CCN(C)C)C(=O)C2OC(C)=O)cc1 (stereo not given) | inactive |
| CC(=O)OCCN1C(=O)c2c(C)nc3ccc(S(=O)(=O)N4CCOCC4)cc3c2C1=O | 2.64 µM (active) |
| NC(=NCCCCCCN=C(N)N=C(N)Nc1ccc(Cl)cc1)N=C(N)Nc1ccc(Cl)cc1 | inactive |
| O=C1Cc2cc(CCN3CCN(c4nsc5ccccc45)CC3)c(Cl)cc2N1 | inactive |
| C[C@@H]1[C@H](O)[C@@H](C)C=CC=CC=CC=CC=CC=CC=C[C@H](O[C@@H]2O[C@H](C)[C@H](O)[C@H](N)[C@@H]2O)C[C@@H]2O[C@](O)(C[C@@H](O)C[C@@H](O)[C@H](O)CC[C@@H](O)C[C@@H](O)CC(=O)O[C@H]1C)C[C@H](O)[C@@H]2C(=O)O | inactive |
| C[C@]12CC[C@H](O)CC1=CC[C@@H]1[C@H]2CC[C@]2(C)C(c3cccnc3)=CC[C@H]12 | inactive |
| CC(C)N(CC[C@H](c1ccccc1)c1cc(CO)ccc1O)C(C)C | inactive |
| OCCC#Cc1nc(-c2ccc(F)cc2)c(-c2ccncc2)n1CCCc1ccccc1 | inactive |
| Cc1cc(O)c2c(c1)C(=O)c1cc(O)cc(O)c1C2=O | inactive |
| NC(=O)NN=Cc1ccc([N+](=O)[O-])o1 | inactive |
| COc1cc(Nc2c(C#N)cnc3cc(OCCCN4CCN(C)CC4)c(OC)cc23)c(Cl)cc1Cl | 3.72 µM (active) |
| CCCCc1oc2ccccc2c1C(=O)c1cc(I)c(OCCN(CC)CC)c(I)c1 | inactive |
